# Source: PubChem
# Most compounds without a hit are left out; they make up all but 2.4% or so of the library.
# Pol beta inh = inhibitors of human DNA polymerase beta; Pol beta primer extension/strand displacement, fluorescence kinetic; Potency, µM (titrated, usually from 114 µM), most hits filed as inhibitors; actives 1.3% (n = 340,000)
#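 Curves were derived by four-parameter Hill fits of normalized qHTS data. The kinetic fluorescent primer-extension read was taken at 0 and 10 min after 50 nM substrate, following a 15 min room-temperature preincubation of 10 nM enzyme with compounds.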
# Pol iota inh = blocks human DNA polymerase iota activity | actives 1% (n = 390,000) | Potency, µM (titrated, usually from 115 µM), most hits filed as inhibitors | Pol iota fluorescent replication assay, 10 min | Q9UNA4
#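 Pol iota at 10 nM preincubated 15 min with compounds at room temperature; reaction started with fluorescent substrate, 50 nM final. Fluorescence read kinetically at 0 and 10 min; buffer-only wells as negative control.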
# WRN inhibitor = blocks human WRN helicase | Potency, µM (series often up to 114 µM), usual class: inhibitors | AID 651768 | actives 0.46% (n = 360,000) | WRN helicase unwinding, fluorescent forked duplex, kinetic | Q14191; also: nearly all actives have a fitted effect of over 55% in size
#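 WRN at 20 nM final preincubated with compound 15 min at room temperature; reaction started with 100 nM fluorophore/quencher forked duplex oligonucleotide and 2 mM ATP final. Unwinding followed kinetically by red fluorescence (ex 525, em 598 nm).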
# Pol kappa inh = inhibitors of human DNA polymerase kappa; Q9UBT6; Potency, µM (highest dose often 107 µM), most hits filed as inhibitors; purified Pol kappa, fluorescent DNA synthesis assay, 10 min; actives 0.53% (n = 400,000)
# Target sequence (Q9UBT6 whole entry, looked up): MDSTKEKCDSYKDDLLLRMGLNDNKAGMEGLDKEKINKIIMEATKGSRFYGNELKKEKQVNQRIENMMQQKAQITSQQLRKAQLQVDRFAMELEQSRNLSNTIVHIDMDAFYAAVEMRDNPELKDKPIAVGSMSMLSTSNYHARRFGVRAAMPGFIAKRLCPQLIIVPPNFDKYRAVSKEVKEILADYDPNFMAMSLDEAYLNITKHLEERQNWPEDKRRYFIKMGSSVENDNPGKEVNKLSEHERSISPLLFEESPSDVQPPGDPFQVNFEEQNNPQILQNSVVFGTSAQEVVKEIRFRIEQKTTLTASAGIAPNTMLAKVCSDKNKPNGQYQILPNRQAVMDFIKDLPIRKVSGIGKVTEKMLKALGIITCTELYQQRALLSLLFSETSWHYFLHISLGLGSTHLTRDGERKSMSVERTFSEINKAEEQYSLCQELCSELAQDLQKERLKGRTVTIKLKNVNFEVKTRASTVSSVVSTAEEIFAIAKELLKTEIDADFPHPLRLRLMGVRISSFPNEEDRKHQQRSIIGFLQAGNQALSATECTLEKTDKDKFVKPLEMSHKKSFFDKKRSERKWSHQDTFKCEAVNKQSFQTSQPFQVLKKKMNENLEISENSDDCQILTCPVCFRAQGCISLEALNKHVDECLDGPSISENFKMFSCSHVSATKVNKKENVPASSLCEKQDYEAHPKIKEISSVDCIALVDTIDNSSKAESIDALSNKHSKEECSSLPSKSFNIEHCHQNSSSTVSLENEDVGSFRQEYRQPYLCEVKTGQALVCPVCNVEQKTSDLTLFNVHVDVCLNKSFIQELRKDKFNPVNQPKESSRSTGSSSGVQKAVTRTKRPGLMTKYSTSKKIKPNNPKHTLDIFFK
#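 Kinetic fluorescence screen: compound preincubated 15 min RT with 10 nM enzyme; 50 nM substrate (final) initiates; reads at 0/10 min.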
# FEN1 inhibitor = blocks human flap endonuclease 1; P39748; Recombinant FEN1 flap cleavage, fluorescence, 15 min; Potency, µM (series often up to 114 µM), actives largely listed as inhibitors; actives 0.35% (n = 390,000); AID 588795; also: nearly all actives have a fitted effect of over 65% in size
#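 Quantitative HTS format: each compound was titrated, incubated with 10 nM nuclease for 15 min at room temperature, then challenged with flap substrate at 50 nM final. Signal change over 15 min gave concentration–effect curves.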
# POLH inh = blocks human DNA polymerase eta activity | actives 1.2% (n = 390,000) | Potency, µM (top dose mostly 114 µM), usual class: inhibitors | AID 588591 | Q9Y253 | recombinant Pol eta, fluorescent DNA replication assay
#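 Fluorescent replication assay: 50 nM final substrate added after a 15 min room-temperature compound preincubation with 10 nM enzyme. Signal taken at 0 min and again at 10 min.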
# Numbers stand for hits; - = inactive; ? = inconclusive; . = no result shown; [ ] = another dose, or the depositor's remark. Calls follow the shape of the dose curve; as a rule, active = well fitted curve in the direction sought with a large enough effect; inconclusive = small, poorly fitted or top-dose-only effect, or another doubt; inactive = no such curve, though single readings can be large; an effect the other way counts as inactive or inconclusive.
SMILES,Pol beta inh,Pol iota inh,WRN inhibitor,Pol kappa inh,FEN1 inhibitor,POLH inh
COc1ccc(C(CNC(=O)c2ccco2)N2CCCCC2)cc1 (centres undefined),-,-,-,-,-,-
O=C(/C=C/c1ccccc1O)c1ccc(Cl)cc1,-,-,-,-,-,-
CCOc1ccc(/C=C2/SC(=O)NC2=S)cc1,?,89µM,?,?,?,-
O=C(CN1C(=O)S/C(=C\c2ccc(Cl)cc2)C1=O)NNC(=O)c1ccccc1O,50.1µM,?,?,-,-,?
Cc1ccccc1CCNC(=O)c1ccc(Cn2c(=O)c3cccn3c3cccnc32)cc1,?,?,.,-,-,89µM
NNC(=O)c1cc(O)c(O)c(O)c1,3.2µM,?,-,56µM,22µM,-
Cc1ccc(CCNC(=O)c2ccc(Cn3c(=O)c4cccn4c4cccnc43)cc2)cc1,?,79µM,.,-,-,?
CSc1nc(N2CCN(c3ccccc3)CC2)cc(N2CCN(c3ccccc3)CC2)n1,-,-,-,-,-,-
CC(=O)Nc1cccc(-n2nnc(SCC(=O)Nc3ccc(F)c(Cl)c3)n2)c1,?,79µM,-,-,-,?
COc1ccccc1CC(=O)NCC(c1ccco1)N1CCCCC1 (centres undefined),-,-,-,-,-,?
COc1ccc(/C=C2\SC(N)=NC2=O)cc1Br,40µM,?,-,-,-,?
COc1ccc(CNC(=O)Cn2ncn3c(cc4ccccc43)c2=O)cc1,-,-,-,-,-,-
CC(C)C(=O)Nc1cc2c3c(c1)CCC(=O)N3CCC2,-,35.5µM,-,?,-,-
COCCn1nnnc1C(c1ccc2ncccc2c1)N1CCN(c2ccccc2F)CC1 (centres undefined),-,-,-,-,-,-
CC(/C=N/NC(=O)c1cccc(F)c1)=C\c1ccccc1,18µM,-,-,-,-,-
COC(=O)c1c(C)oc2ccc(N(C(=O)Oc3ccccc3)S(=O)(=O)c3ccc(Cl)c([N+](=O)[O-])c3)cc12,22µM,45µM,-,-,-,?
O=S(=O)(NCc1cccs1)c1ccc(Cl)s1,-,-,-,-,-,-
COC(=O)Cc1cc(=O)oc2cc(OC)ccc12,-,-,-,-,-,-
COc1ccc(-c2cc(C(=O)Nc3ccc(NC(C)=O)cc3)[nH]n2)c(C)c1,.,.,-,.,.,.
Cc1cc(-n2cc(Br)c(=O)[nH]c2=O)nc(-c2ccccc2)n1,-,-,-,-,-,-
Cc1ccc(C(=O)OCc2cc(=O)n3nc(-c4cccs4)sc3n2)cc1,18µM,?,.,?,-,89µM
CCN(CC)S(=O)(=O)c1cccc(NC(=O)COC(=O)/C=C/c2ccco2)c1,-,-,-,-,-,-
CCOc1ccc(/C=C2\SC(=S)N(C(C(=O)O)c3ccccc3)C2=O)cc1OC (centres undefined),-,?,-[11.6 µM],-,-,79µM
O=C(Nc1cc(Sc2nc3ccccc3s2)cc([N+](=O)[O-])c1)c1ccccc1F,-,-,-,-,-,-
N/C(=N\OC(=O)N1CCOCC1)c1ccc(Cl)cc1,-,-,-,-,-,-
OCC1OC([S-])[C@H](O)C(O)C1O.[Au+] (some centres undefined),.,.,.,5µM,.,.
CC(/C=C1\SC(=S)N(C(C(=O)O)c2ccccc2)C1=O)=C\c1ccccc1 (centres undefined),-,?,-[11.6 µM],?,-,89µM
Cc1ccc(OCC(=O)OCc2cc(=O)n3nc(-c4cccs4)sc3n2)cc1,?,?,.,-,-,-
O=C(NCCOc1ccccc1)c1ccccc1Cl,-,-,-,-,-,-
Cc1ccc(-n2c(CCC(=O)O)ccc2-c2cccs2)cc1,35µM,?,-,-,-,?
